# Source: ChEMBL document CHEMBL1157539, “Thousands of chemical starting points for antimalarial lead identification” (Nature, 2010)
# The full ranking holds about 13,000 compounds; the median of “IFI” is about 4, and the highest 2% start at about 17. The full list was thinned out, with the highest values kept by preference.
# Test: GSK_TCMDC: Inhibition Frequency Index (IFI). The number of non-kinase HTS assays where a compound showed > 50 % inhibition, expressed as a percentage of the number of such assays in which the compound was tested
# Type: functional
row,SMILES,IFI
1,CN1CCN(CCc2ccc3nc(-c4csc(Cc5cc(Cl)ccc5OCc5ccccc5)n4)[nH]c3c2)CC1,10.2%
2,Cc1cc2nc(N/C(N)=N/C(=O)NC3CCCCC3)nc(C)c2cc1C,9.38%
3,NS(=O)(=O)c1cccc(-c2ccc3ncc(N4CCOCC4)nc3c2)c1,3.7%
4,CCN1CCC(N(Cc2ccc(-c3ccc(C(F)(F)F)cc3)cc2)C(=O)Cn2nc(C)c(=O)cc2SCc2ccc(F)cc2)CC1,19.6%
5,CCc1cn(CC(=O)N(CCOc2ccc(-c3ccc(C(F)(F)F)cc3)cc2)CCN(CC)CC)c(SCc2ccc(F)cc2)nc1=O,6.34%
6,N=C(/N=C(/NCCCCCCN/C(=N/C(=N)NCc1ccc(Cl)c(Cl)c1)N1CCCCC1)N1CCCCC1)NCc1ccc(Cl)c(Cl)c1,18.8%
7,CCc1ccc(-n2cc(C(=O)c3cc(Br)ccc3O)cc(C#N)c2=O)cc1,15.9%
8,C=CCNC(CCCCC)c1ccc(OCCOc2ccc(C(CCCCC)NCC=C)cc2)cc1 (centres undefined),18.3%
9,CCCCCCCN(CCCCCCC)CCCC(=O)Nc1ccnc2ccc(OC)cc12,7.87%
10,CC(C)NCc1ccc(-c2ccc(NC(=O)c3cccc(C#N)c3)cc2)cc1,8.16%
11,CC1CN(c2cccc3c2nc(-c2cncc(C#N)c2)n3CCNCc2ccccc2)CC(C)O1 (centres undefined),0%
12,CC(C)(CNCc1cccc(Oc2cccc(C(F)(F)F)c2)c1)c1nc(-c2ccnc(N)n2)c(-c2ccc(Cl)c(O)c2)[nH]1,4.35%
13,CC(N)(Cc1ccc(O)cc1)c1nnn[nH]1 (centres undefined),0%
14,c1ccc2[nH]c(-c3ccc(-c4ccc(CNCC5CCCO5)cc4)s3)nc2c1 (centres undefined),6.86%
15,OCC1CCN(Cc2cccc(-c3ccc(-c4nc5cc(C(F)(F)F)ccc5[nH]4)s3)c2)CC1,2%
16,CN1CCN(CCCN(Cc2ccc(-c3ccc(CNCCc4ccccc4)cc3)cc2)C(=O)c2cccs2)CC1,9.03%
17,COc1ccccc1CCN(C)CCN1CCC(NC(=O)c2ccc(-c3ccc(C(F)(F)F)cc3)cc2)CC1,6.19%
18,CN(C)c1ccc(CN2CCC(NC(=O)c3ccc(-c4cccc(F)c4)s3)CC2)cc1,10.5%
19,CC(C)(C)c1ccc2[nH]c(-c3ccc(/C=C/C(=O)NCc4cccc(C(F)(F)F)c4)cc3)nc2c1,2.9%
20,Nc1cccc(-c2ccc3ccnc(N)c3c2)c1,5.56%
21,Cc1cccc2nc(-c3ccc(-c4ccc(CN5CCCC(N)C5)cc4)s3)[nH]c12 (centres undefined),5.56%
22,c1cc(CN2CCCCC2)cc(-c2ccc(-c3nc4ccccc4[nH]3)s2)c1,2.86%
23,Cc1ccc(Nc2nc(C)cc(NC3CCCC3)n2)cc1,21.3%

row,SMILES,IFI
1,CC(C)(C)c1ccc(NC(=O)c2cccc(CN3CCCN(Cc4cccc(Cl)c4)CC3)c2)cc1,7.86%
2,N=C(N)NC(=O)Nc1ccc(Cl)c(Cl)c1,1.52%
3,O=C(Nc1ccc([N+](=O)[O-])cc1O)Nc1ccccc1Oc1ccccc1,17%
4,OC(CNc1ccnc(Nc2ccc(Cl)cc2)n1)c1ccccc1C(F)(F)F (centres undefined),14.4%
5,CCCCCCC1(C)N=C(N)N=C(N)C1c1ccc(Cl)c(Cl)c1 (centres undefined),2.78%
6,Cc1ccc(NC(=N)Nc2ncccc2OCc2c(F)cccc2Cl)cc1,22%
7,O=C(Nc1ccc(C(F)(F)F)cc1)NC1CCN(CCCCCNC(=O)C2CC2c2ccc(Cl)c(Cl)c2)CC1 (centres undefined),11.1%
8,O=C(/C=C/c1ccc(Cl)c(Cl)c1)NCCCCCN1CCCC(CNC(=O)Nc2ccc(C(F)(F)F)cc2)C1 (centres undefined),17.7%
9,N=C(/N=C(/NCCCCCCN/C(=N\C(=N)Nc1ccc(Cl)cc1)N1CCOCC1)N1CCOCC1)Nc1ccc(Cl)cc1,6.72%
10,CCOc1ccc2nc3cc([N+](=O)[O-])ccc3c(N)c2c1,6.34%
11,CCCCN1CCN(c2cc(NS(=O)(=O)c3cccc(C(=O)Nc4ccc(C(F)(F)F)cc4)c3)ccc2OC)CC1,3.55%
12,Cc1ccccc1Nc1nc(Nc2ccccc2)c2ccccc2n1,3.65%
13,CCc1cn(CCc2ccccc2)c2ccc(C(=O)N[C@@H](Cc3ccccc3)[C@H](O)CNC(C)(C)CCCC(C)C)cc12,8.7%
14,[O-][s+]1nc(NCCCN(Cc2cccs2)c2ccccn2)c(NCc2ccccc2)n1 (centres undefined),4.83%
15,CCN(CC)CCn1c(=N)n(CC(O)c2ccc(Cl)c(Cl)c2)c2ccccc21 (centres undefined),6.52%
16,CC(C)(C)c1ccc(OCCCON2C(N)=NC(N)=NC2(C)C)cc1,18.1%
17,N=C(NCCCc1ccccc1)c1cccc(C(=N)NCCCc2ccccc2)n1,1.47%
18,CCN1CCC(N(Cc2ccc(-c3ccc(C(F)(F)F)cc3)cc2)C(=O)Cn2c(CCc3cccc(F)c3F)cc(=O)c3c2CCC3)CC1,4.96%
19,N#Cc1ccc(N2CCN(Cc3cccc(-c4cccc(-c5nc6cc(C(F)(F)F)ccc6[nH]5)c4)c3)CC2)nc1,1.92%
20,CCC1(c2ccccc2)N=C(N)N(CCCc2ccccc2)C1=O (centres undefined),7.14%
21,Cc1ccc(Nc2nccc(Nc3ccc4c(c3)nc(Nc3cc(C(C)(C)C)on3)n4C)n2)cc1S(C)(=O)=O,7.63%
22,CN/C(=N\O)NCCN(C)C,1.43%
23,CC(C)(C)c1ccc(NC(=O)c2ccc(CN3CCCN(Cc4cccc(Cl)c4)CC3)cc2)cc1,17.2%

row,SMILES,IFI
1,CCCCOc1cc(CNCCCCCCNCc2cc(OCCCC)cc3ccccc23)c2ccccc2c1,12.5%
2,CCN(CC)CCN(Cc1ccc(-c2ccc(C(F)(F)F)cc2)cc1)C(=O)Cn1c(CCc2cc(F)c(F)c(F)c2)nc(=O)c2ccccc21,6.67%
3,CC1(C)N=C(N)N=C(N)N1OCCCc1ccccc1,4.35%
4,CC1(CCN2CCC(c3c[nH]c4cnccc34)CC2)CCCc2c(Br)cccc2C1=O (centres undefined),8.51%
5,Cc1ccc(C)c(NC(=O)Nc2ccc(C)c(-c3ccc(C(=O)Nc4ccncc4)cc3)c2)c1,14.1%
6,CCOc1ccc2nc3cc(NC(=O)c4ccco4)ccc3c(N)c2c1,20.5%
7,CC(=O)c1ccc(NC(=O)Nc2ccc3nccc(N4CCN(C)CC4)c3c2)cc1,0%
8,Cc1c(CN2CCCCC2)cccc1OCCCNc1nc(NCCc2ccc(O)cc2)nc(N2CCNCC2)n1,7.58%
9,O=c1cc(NCCCNCc2cn(S(=O)(=O)c3ccccc3)c3ccccc23)[nH]c2ccccc12,5.88%
10,Cc1[nH]c(C)c(-c2csc3ccccc23)c(=O)c1Cl,0%
11,COc1ccc(CCNCCCCCCNCCc2cccc([N+](=O)[O-])c2)cc1OC,0%
12,O=C(/C=C/c1ccc(C(F)(F)F)cc1)NCCCCCN1CCN(C(=O)Nc2ccc(Cl)c(Cl)c2)CC1,13.7%
13,CCNC(C)(C)CN(Cc1ccc(-c2ccc(C(F)(F)F)cc2)cc1)C(=O)Cn1c(CCc2cccc(F)c2F)nc(=O)c2ccccc21,6.94%
14,CCCOc1c(CCNCCCCNCCc2ccc3ccccc3c2OCCC)ccc2ccccc12,14.7%
15,CCn1c(-c2nonc2N)nc2c(Cl)ncc(O[C@H](CCN)c3ccccc3F)c21,23.1%
16,NC(=O)C1CCN(Cc2ccc(-c3ccc(-c4nc5cc(F)ccc5[nH]4)cc3)cc2)CC1,4.72%
17,CC(C)(C)c1ccc(CN2CCC(NC(=O)c3ccc(-c4cccc(F)c4)s3)CC2)cc1,12.5%
18,O=C(NC1CCC(N2CCC(Cc3ccc(F)cc3)CC2)CC1)c1cc2ccccc2[nH]1 (centres undefined),14.7%
19,Nc1nc(N)c2c3c(ccc2n1)NCCC3,2.48%
20,O=C(Nc1ccc(Cl)cc1)c1cc(Cl)cc2nc(C(F)(F)F)[nH]c12,27.1%
21,COc1cccc(NC(=O)Nc2ccc(-c3oc(C(=O)NCC(c4ccccc4)N(C)C)cc3-c3ccncc3)cc2)c1 (centres undefined),6.85%
22,COc1ccc(-n2cc(C(=O)c3cc(Br)ccc3O)cc(C#N)c2=O)cc1Cl,14.8%
23,Cc1cc(NC2CCCC2)nc(Nc2ccc(F)cc2)n1,9.09%

row,SMILES,IFI
1,O=C(Nc1cccc(-c2cccc(-c3nc4cc(C(F)(F)F)ccc4[nH]3)c2)c1)c1cccnc1,4.59%
2,CCCCOc1c(CNCCCCCCNCc2ccc3ccccc3c2OCCCC)ccc2ccccc12,16.6%
3,CCCNCc1ccc(-c2ccc(CN(CCOC)C(=O)c3cccc(C#N)c3)cc2)nc1,0.7%
4,Cc1ccc(F)c(OCC2CCN(c3ncc(C(=O)NC4CC4)cc3Cl)CC2)c1,17.3%
5,OC(CNc1ccnc(Nc2ccccc2)n1)c1ccc(C(F)(F)F)cc1 (centres undefined),8.08%
6,FC(F)(F)c1cccc(Nc2nc3nonc3nc2NC2C3CC4CC(C3)CC2C4)c1 (centres undefined),20.6%
7,CCC1CN2CCc3c([nH]c4ccccc34)[C@@H]2C[C@@H]1CC1NCCc2cc(OC)c(OC)cc21 (some centres undefined),8.33%
8,CCCCN1CCN(c2cc(NS(=O)(=O)c3ccc(C(=O)Nc4ccc(C(F)(F)F)cc4)cc3)ccc2OC)CC1,3.97%
9,COc1ccccc1-c1ccc(C(=O)NCC2CCCN(Cc3cccc(C(F)(F)F)c3)C2)s1 (centres undefined),3.7%
10,Cc1ccoc1C(=O)Nc1cccc(-c2cccc(-c3nc4cc(C(F)(F)F)ccc4[nH]3)c2)c1,6.48%
11,CCCCOc1c(CCNCCCCNCCc2cc(OC)c3ccccc3c2OCCCC)cc(OC)c2ccccc12,15%
12,O=C(/C=C/c1ccc(Cl)c(Cl)c1)NCCCCCN1CCC(CCNC(=O)/C=C/c2ccc(Cl)c(Cl)c2)CC1,11.2%
13,CCCCCCC(N)c1ccc(OCCCOc2ccc(C(N)CCCCCC)cc2)cc1 (centres undefined),24.5%
14,Cc1cc(=O)[nH]c(-n2nc(C)cc2NC(=O)CC(c2ccccc2)c2ccccc2)n1,10.4%
15,NCCCN(Cc1ccc(Cl)c(Cl)c1)C(=O)Nc1ccc(Cl)c(Cl)c1,17.7%
16,CCNC(=O)Nc1cccc(-c2cccc(-c3nc4cccc(C)c4[nH]3)c2)c1,5.05%
17,CCOc1ccc2[nH]c(C)cc(=NN=Cc3ccccc3)c2c1,1.53%
18,CN1CCN(CC2(Nc3nccc(NCc4ccc(Cl)cc4Cl)n3)CCCCC2)CC1,35.7%
19,Clc1ccc(/N=C(/NCCCCCCCN/C(=N\c2ccc(Cl)cc2)Nc2ccc(Cl)cc2)Nc2ccc(Cl)cc2)cc1,17.1%
20,O=C(CCC1CCCCC1)NCCNc1cccc2ccccc12,1.47%
